According to PubChem BioAssay AID1159580 (chemical genetic matrix, 2015):
The campaign covered roughly 5,500 compounds. About 2,000 (36%) were called active. Inconclusive results (about 18%) are left out. Cut-off read from the data, not from the text of the source: active = normalized growth mostly below about 0.91 (no sharp cut-off); inconclusive = no clear call, values can overlap the other calls; inactive = mostly above about 0.92. The list shows a part of the results.

Assay: chemical genetic growth profiling, strain panel (AID 1159580);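 note: tested at 20 µM; growth read once vehicle control cultures reached saturation at 30 °C; 1 = growth at the plate median or of vehicle wells; lower values mean less growth of the strain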
Settings: growth OD

Measured: normalized growth

CC1(C)C(O)CC(O)C2(C)C1CC(O)C1(C)C2CCC2(C)C(c3ccoc3)OC(=O)C3OC321 (stereo not drawn)
inactive: S. cerevisiae deletion strains, locus YAL021C, strain ccr4, stronger effect = lower value 0.989 | S. cerevisiae deletion strains, locus YAL026C, strain drs2, stronger effect = lower value 0.983 | S. cerevisiae deletion strains, locus YAL030W, strain snc1, stronger effect = lower value 0.998 | S. cerevisiae deletion strains, locus YBL061C, strain skt5, stronger effect = lower value 1.01 | S. cerevisiae deletion strains, locus YBR009C, strain hhf1, stronger effect = lower value 0.999 | S. cerevisiae deletion strains, locus YBR021W, strain FUR4, stronger effect = lower value 0.974 | S. cerevisiae deletion strains, locus YBR023C, strain chs3, stronger effect = lower value 0.997 | S. cerevisiae deletion strains, locus YBR171W, strain sec66, stronger effect = lower value 0.988 | S. cerevisiae deletion strains, locus YBR229C, strain ROT2, stronger effect = lower value 1.01 | S. cerevisiae deletion strains, locus YBR231C, strain swc5, stronger effect = lower value 0.999 | S. cerevisiae deletion strains, locus YBR279W, strain paf1, stronger effect = lower value 0.992 | S. cerevisiae deletion strains, locus YCL011C, strain gbp2, stronger effect = lower value 0.976 | S. cerevisiae deletion strains, locus YCL016C, strain dcc1, stronger effect = lower value 0.985 | S. cerevisiae deletion strains, locus YCL029C, strain bik1, stronger effect = lower value 1.01 | S. cerevisiae deletion strains, locus YCL061C, strain MRC1, stronger effect = lower value 1.01 | S. cerevisiae deletion strains, locus YCL069W, strain vba3, stronger effect = lower value 1 | S. cerevisiae deletion strains, locus YCR088W, strain abp1, stronger effect = lower value 0.988 | S. cerevisiae deletion strains, locus YDL005C, strain med2, stronger effect = lower value 0.974 | S. cerevisiae deletion strains, locus YDL035C, strain GPR1, stronger effect = lower value 1.02 | S. cerevisiae deletion strains, locus YDL040C, strain nat1, stronger effect = lower value 0.991 | S. cerevisiae deletion strains, locus YDL074C, strain BRE1, stronger effect = lower value 0.998 | S. cerevisiae deletion strains, locus YDL101C, strain DUN1, stronger effect = lower value 1.02 | S. cerevisiae deletion strains, locus YDL185W, strain tfp1, stronger effect = lower value 1.03 | S. cerevisiae deletion strains, locus YDL192W, strain arf1, stronger effect = lower value 1.02 | S. cerevisiae deletion strains, locus YDR001C, strain nth1, stronger effect = lower value 0.994 | S. cerevisiae deletion strains, locus YDR069C, strain doa4, stronger effect = lower value 0.98 | S. cerevisiae deletion strains, locus YDR101C, strain arx1, stronger effect = lower value 1.01 | S. cerevisiae deletion strains, locus YDR137W, strain rgp1, stronger effect = lower value 0.988 | S. cerevisiae deletion strains, locus YDR150W, strain NUM1, stronger effect = lower value 0.998 | S. cerevisiae deletion strains, locus YDR159W, strain sac3, stronger effect = lower value 1.01 | S. cerevisiae deletion strains, locus YDR162C, strain NBP2, stronger effect = lower value 1.01 | S. cerevisiae deletion strains, locus YDR195W, strain ref2 0.953 | S. cerevisiae deletion strains, locus YDR297W, strain sur2, stronger effect = lower value 0.986 | S. cerevisiae deletion strains, locus YDR318W, strain mcm21, stronger effect = lower value 1.03 | S. cerevisiae deletion strains, locus YDR334W, strain swr1, stronger effect = lower value 0.985 | S. cerevisiae deletion strains, locus YDR335W, strain msn5, stronger effect = lower value 0.987 | S. cerevisiae deletion strains, locus YDR388W, stronger effect = lower value 1.02 | S. cerevisiae deletion strains, locus YDR392W, strain spt3, stronger effect = lower value 1.02 | S. cerevisiae deletion strains, locus YDR502C, strain sam2, stronger effect = lower value 1.02 | S. cerevisiae deletion strains, locus YEL003W, strain gim4, stronger effect = lower value 1.01 | S. cerevisiae deletion strains, locus YEL037C, strain rad23, stronger effect = lower value 0.987 | S. cerevisiae deletion strains, locus YEL061C, strain CIN8 (second series), stronger effect = lower value 0.989 | S. cerevisiae deletion strains, locus YEL061C, strain CIN8, stronger effect = lower value 0.998 | S. cerevisiae deletion strains, locus YER015W, strain faa2, stronger effect = lower value 0.994 | S. cerevisiae deletion strains, locus YER016W, strain bim1, stronger effect = lower value 0.999 | S. cerevisiae deletion strains, locus YER110C, stronger effect = lower value 1.04 | S. cerevisiae deletion strains, locus YER111C, strain swi4, stronger effect = lower value 0.98 | S. cerevisiae deletion strains, locus YER155C, strain BEM2 (second series), stronger effect = lower value 1.01 | S. cerevisiae deletion strains, locus YER155C, strain BEM2, stronger effect = lower value 0.99 | S. cerevisiae deletion strains, locus YER167W, strain BCK2, stronger effect = lower value 1 | S. cerevisiae deletion strains, locus YFR010W, strain ubp6, stronger effect = lower value 1.01 | S. cerevisiae deletion strains, locus YGL078C, strain dbp3, stronger effect = lower value 1.03 | S. cerevisiae deletion strains, locus YGL086W, strain mad1, stronger effect = lower value 1 | S. cerevisiae deletion strains, locus YGL167C, strain pmr1, stronger effect = lower value 0.994 | S. cerevisiae deletion strains, locus YGL173C, strain kem1, stronger effect = lower value 0.985 | S. cerevisiae deletion strains, locus YGL227W, strain vid30, stronger effect = lower value 0.983 | S. cerevisiae deletion strains, locus YGL240W, strain doc1, stronger effect = lower value 1.02 | S. cerevisiae deletion strains, locus YGL248W, strain PDE1, stronger effect = lower value 1.01 | S. cerevisiae deletion strains, locus YGL253W, strain hxk2, stronger effect = lower value 0.962 | S. cerevisiae deletion strains, locus YGR078C, strain PAC10, stronger effect = lower value 1.01 | S. cerevisiae deletion strains, locus YGR135W, strain pre9, stronger effect = lower value 1.03 | S. cerevisiae deletion strains, locus YGR229C, strain SMI1, stronger effect = lower value 1 | S. cerevisiae deletion strains, locus YGR252W, strain gcn5, stronger effect = lower value 1.01 | S. cerevisiae deletion strains, locus YHR013C, strain ard1, stronger effect = lower value 0.959 | S. cerevisiae deletion strains, locus YHR027C, strain rpn1, stronger effect = lower value 1 | S. cerevisiae deletion strains, locus YHR030C, strain SLT2, stronger effect = lower value 1.01 | S. cerevisiae deletion strains, locus YHR079C, strain IRE1 (second series), stronger effect = lower value 1.02 | S. cerevisiae deletion strains, locus YHR094C, strain hxt1, stronger effect = lower value 1.02 | S. cerevisiae deletion strains, locus YHR129C, strain ARP1, stronger effect = lower value 0.999 | S. cerevisiae deletion strains, locus YHR142W, strain chs7, stronger effect = lower value 0.972 | S. cerevisiae deletion strains, locus YHR200W, strain rpn10, stronger effect = lower value 1.01 | S. cerevisiae deletion strains, locus YIL066C, strain RNR3, stronger effect = lower value 1.02 | S. cerevisiae deletion strains, locus YIL073C, strain SPO22, stronger effect = lower value 1.08 | S. cerevisiae deletion strains, locus YIL125W, strain kgd1, stronger effect = lower value 1.01 | S. cerevisiae deletion strains, locus YIR030C, strain dcg1, stronger effect = lower value 1.02 | S. cerevisiae deletion strains, locus YJL092W, strain hpr5, stronger effect = lower value 0.997 | S. cerevisiae deletion strains, locus YJL095W, strain BCK1 (second series), stronger effect = lower value 0.983 | S. cerevisiae deletion strains, locus YJL095W, strain BCK1, stronger effect = lower value 1 | S. cerevisiae deletion strains, locus YJL115W, strain asf1, stronger effect = lower value 1 | S. cerevisiae deletion strains, locus YJL129C, strain trk1, stronger effect = lower value 0.959 | S. cerevisiae deletion strains, locus YJL134W, strain LCB3, stronger effect = lower value 0.996 | S. cerevisiae deletion strains, locus YJL154C, strain vps35, stronger effect = lower value 0.991 | S. cerevisiae deletion strains, locus YJL164C, strain tpk1, stronger effect = lower value 0.989 | S. cerevisiae deletion strains, locus YJL166W, strain qcr8, stronger effect = lower value 0.982 | S. cerevisiae deletion strains, locus YJL168C, strain set2, stronger effect = lower value 1.01 | S. cerevisiae deletion strains, locus YJL187C, strain SWE1 (second series), stronger effect = lower value 1.01 | S. cerevisiae deletion strains, locus YKL009W, strain mrt4, stronger effect = lower value 0.962 | S. cerevisiae deletion strains, locus YKL068W, stronger effect = lower value 1.01 | S. cerevisiae deletion strains, locus YKL085W, strain MDH1 (second series), stronger effect = lower value 1 | S. cerevisiae deletion strains, locus YKL085W, strain MDH1, stronger effect = lower value 1 | S. cerevisiae deletion strains, locus YKL160W, strain elf1, stronger effect = lower value 0.991 | S. cerevisiae deletion strains, locus YKL190W, strain CNB1, stronger effect = lower value 0.996 | S. cerevisiae deletion strains, locus YKR001C, strain vps1, stronger effect = lower value 1.01 | S. cerevisiae deletion strains, locus YKR026C, strain gcn3, stronger effect = lower value 0.989 | S. cerevisiae deletion strains, locus YKR091W, strain srl3, stronger effect = lower value 0.986 | S. cerevisiae deletion strains, locus YLL001W, strain dnm1, stronger effect = lower value 0.989 | S. cerevisiae deletion strains, locus YLL026W, stronger effect = lower value 1 | S. cerevisiae deletion strains, locus YLL041C, strain sdh2, stronger effect = lower value 1 | S. cerevisiae deletion strains, locus YLR027C, strain aat2, stronger effect = lower value 0.999 | S. cerevisiae deletion strains, locus YLR039C, strain RIC1, stronger effect = lower value 1.06 | S. cerevisiae deletion strains, locus YLR058C, strain SHM2, stronger effect = lower value 1.02 | S. cerevisiae deletion strains, locus YLR102C, strain apc9, stronger effect = lower value 1.02 | S. cerevisiae deletion strains, locus YLR221C, strain rsa3, stronger effect = lower value 0.993 | S. cerevisiae deletion strains, locus YLR258W, strain gsy2, stronger effect = lower value 0.994 | S. cerevisiae deletion strains, locus YLR262C, strain YPT6 (second series), stronger effect = lower value 0.994 | S. cerevisiae deletion strains, locus YLR262C, strain YPT6, stronger effect = lower value 1.07 | S. cerevisiae deletion strains, locus YLR268W, strain sec22, stronger effect = lower value 1.01 | S. cerevisiae deletion strains, locus YLR320W, strain mms22, stronger effect = lower value 1 | S. cerevisiae deletion strains, locus YLR330W, strain CHS5, stronger effect = lower value 1.01 | S. cerevisiae deletion strains, locus YLR342W, strain FKS1, stronger effect = lower value 0.999 | S. cerevisiae deletion strains, locus YLR357W, strain rsc2, stronger effect = lower value 0.995 | S. cerevisiae deletion strains, locus YLR370C, strain arc18, stronger effect = lower value 0.981 | S. cerevisiae deletion strains, locus YLR371W, strain rom2, stronger effect = lower value 0.954 | S. cerevisiae deletion strains, locus YLR384C, strain iki3, stronger effect = lower value 0.977 | S. cerevisiae deletion strains, locus YLR418C, strain cdc73, stronger effect = lower value 1.02 | S. cerevisiae deletion strains, locus YML016C, strain PPZ1, stronger effect = lower value 1.01 | S. cerevisiae deletion strains, locus YML032C, strain rad52, stronger effect = lower value 1 | S. cerevisiae deletion strains, locus YML120C, strain ndi1, stronger effect = lower value 0.991 | S. cerevisiae deletion strains, locus YML124C, strain tub3, stronger effect = lower value 1.01 | S. cerevisiae deletion strains, locus YMR058W, strain fet3, stronger effect = lower value 0.998 | S. cerevisiae deletion strains, locus YMR078C, strain ctf18, stronger effect = lower value 1.03 | S. cerevisiae deletion strains, locus YMR125W, strain sto1, stronger effect = lower value 0.98 | S. cerevisiae deletion strains, locus YMR129W, stronger effect = lower value 0.989 | S. cerevisiae deletion strains, locus YMR205C, strain PFK2, stronger effect = lower value 0.999 | S. cerevisiae deletion strains, locus YMR223W, strain ubp8, stronger effect = lower value 1.02 | S. cerevisiae deletion strains, locus YMR231W, strain pep5, stronger effect = lower value 0.987 | S. cerevisiae deletion strains, locus YMR307W, strain GAS1, stronger effect = lower value 1.02 | S. cerevisiae deletion strains, locus YNL067W, strain RPL9B, stronger effect = lower value 1.02 | S. cerevisiae deletion strains, locus YNL071W, strain lat1, stronger effect = lower value 0.998 | S. cerevisiae deletion strains, locus YNL128W, strain TEP1, stronger effect = lower value 1.02 | S. cerevisiae deletion strains, locus YNL153C, strain GIM3, stronger effect = lower value 1.01 | S. cerevisiae deletion strains, locus YNL209W, strain ssb2, stronger effect = lower value 1.01 | S. cerevisiae deletion strains, locus YNL233W, strain BNI4, stronger effect = lower value 0.995 | S. cerevisiae deletion strains, locus YNL248C, strain rpa49, stronger effect = lower value 0.964 | S. cerevisiae deletion strains, locus YNL250W, strain rad50, stronger effect = lower value 1.03 | S. cerevisiae deletion strains, locus YNL271C, strain bni1, stronger effect = lower value 1.03 | S. cerevisiae deletion strains, locus YNL298W, strain CLA4, stronger effect = lower value 1.02 | S. cerevisiae deletion strains, locus YNL307C, strain MCK1, stronger effect = lower value 1.03 | S. cerevisiae deletion strains, locus YNL322C, strain KRE1 (second series), stronger effect = lower value 0.988 | S. cerevisiae deletion strains, locus YNR049C, strain mso1, stronger effect = lower value 0.999 | S. cerevisiae deletion strains, locus YNR052C, strain pop2, stronger effect = lower value 1 | S. cerevisiae deletion strains, locus YOL006C, strain TOP1, stronger effect = lower value 1.13 | S. cerevisiae deletion strains, locus YOL012C, strain htz1 0.879 | S. cerevisiae deletion strains, locus YOL147C, strain pex11, stronger effect = lower value 1.01 | S. cerevisiae deletion strains, locus YOR001W, strain rrp6, stronger effect = lower value 1 | S. cerevisiae deletion strains, locus YOR061W, strain CKA2, stronger effect = lower value 1.02 | S. cerevisiae deletion strains, locus YOR069W, strain VPS5, stronger effect = lower value 1 | S. cerevisiae deletion strains, locus YOR070C, strain gyp1, stronger effect = lower value 1 | S. cerevisiae deletion strains, locus YOR080W, strain dia2, stronger effect = lower value 0.983 | S. cerevisiae deletion strains, locus YOR083W, strain WHI5, stronger effect = lower value 0.994 | S. cerevisiae deletion strains, locus YOR106W, strain vam3, stronger effect = lower value 0.996 | S. cerevisiae deletion strains, locus YOR136W, strain idh2, stronger effect = lower value 1.03 | S. cerevisiae deletion strains, locus YOR144C, strain elg1, stronger effect = lower value 1.02 | S. cerevisiae deletion strains, locus YOR184W, strain ser1, stronger effect = lower value 1.03 | S. cerevisiae deletion strains, locus YOR265W, strain rbl2, stronger effect = lower value 1 | S. cerevisiae deletion strains, locus YOR270C, strain vph1, stronger effect = lower value 0.914 | S. cerevisiae deletion strains, locus YOR290C, strain snf2, stronger effect = lower value 0.967 | S. cerevisiae deletion strains, locus YOR316C, strain cot1, stronger effect = lower value 1.02 | S. cerevisiae deletion strains, locus YPL051W, strain arl3, stronger effect = lower value 1 | S. cerevisiae deletion strains, locus YPL078C, strain atp4, stronger effect = lower value 0.986 | S. cerevisiae deletion strains, locus YPL106C, strain sse1, stronger effect = lower value 0.988 | S. cerevisiae deletion strains, locus YPL240C, strain hsp82, stronger effect = lower value 0.983 | S. cerevisiae deletion strains, locus YPR119W, strain clb2, stronger effect = lower value 1.01 | S. cerevisiae deletion strains, locus YPR141C, strain kar3, stronger effect = lower value 1.03 | S. cerevisiae deletion strains, locus YPR163C, strain tif3, stronger effect = lower value 1.03 | S. cerevisiae deletion strains, locus YPR167C, strain met16, stronger effect = lower value 1.02 | S. cerevisiae deletion strains, strain wtn01, stronger effect = lower value 1.02 | S. cerevisiae strains, strain wild type, stronger effect = lower value 1.02
